Laboratory results reported in PubChem BioAssay AID449728 (The Scripps Research Institute Molecular Screening Center, 2010).
In all, about 330,000 compounds went through this assay and about 900 (0.27%) were called active. This excerpt belongs to a sample that is enriched for actives. Values without a mark were called inactive.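 The calls were made as follows: active = inhibition above the campaign's mean inhibition across all tested compounds plus 3 SD (cut at about 9.9% in these data); inactive = the rest.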

Assay: E. coli V3065 growth inhibition, primary screen, counter-screen for AddAB inhibitor project, absorbance, OD600 (AID 449728);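 also: uninfected addAB+ strain grown without phage in ampicillin broth; 0% = DMSO wells and 100% = ciprofloxacin 0.95 µg/ml wells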
Settings: 18 h, at 11.9 µM, hits give high values

SMILES | inhibition
O=C(Oc1ccc([N+](=O)[O-])cc1)c1ccc2ccccc2n1 | 0.89%
CCCc1nc(SCC(=O)N2CCCC2)c2c(=O)n(C)c(=O)n(C)c2n1 | 0.51%
COC(=O)N/N=C/c1c[n+]([O-])c2ccccc2[n+]1[O-] | 93.8% (active)
Cc1nc2ccccc2nc(=O)c1NNc1ccc([N+](=O)[O-])cc1 | -0.37%
OCc1ccc(-c2ccccc2)c(-c2ccccc2)c1 | -4.27%
COc1ccc(OCc2nnc3n2N=C(c2ccccc2)C(CC(=O)O)S3)cc1 (stereo not drawn) | -0.43%
CCCCCOc1ccc(CSC2=NCCN2)cc1[N+](=O)[O-] | 0.17%
C=CCn1c(SCC(N)=O)nnc1-c1cc2c(s1)CCC(CC)C2 (stereo not drawn) | 1.3%
COc1ccc2c(C(=O)c3ccc(C)cc3)n(CCC(N)=O)[n+]([O-])c2c1 | -1.03%
O=C(NCc1cccs1)c1ccc2c(c1)ncn2C1CCCC1 | -2.5%
CCCCOc1ccc(CSC(=N)N)cc1[N+](=O)[O-] | 10.1% (active)
Oc1cccc(/C=N/Nc2ccc(Cl)nn2)c1O | 19.4% (active)
COc1ccc(C)cc1N(CC(=O)NC(C)c1ccccc1)S(C)(=O)=O (stereo not drawn) | 0.84%
CC1CC1C(=O)OCC(=O)c1c(N)n(C)c(=O)n(C)c1=O (stereo not drawn) | -1.26%
C/C(N)=C(/C#N)C(=O)COC(=O)C1CCN(C(=O)c2ccc(Cl)cc2)CC1 | -2.66%
COC(=O)c1oc2ccc(Br)cc2c1NC(C)=O | 1.03%
Cc1nnc(SCC2=C(C(=O)O)N3C(=O)C(NC(=O)Cn4nc(C)c(Cl)c4C)C3SC2)s1 (stereo not drawn) | 1.18%
COc1cccc(OC)c1C(=O)NC(=S)NCc1ccco1 | 1.37%
COC(=O)c1sc(SC)c(S(=O)(=O)C(C)C)c1N/N=C(\C#N)S(=O)(=O)c1ccccn1 | -1.95%
Cc1ccc(CN2CCC(N3CCC(C(=O)NCC4CCCO4)CC3)CC2)o1 (stereo not drawn) | -1.01%
O=C(NC(=S)Nc1ncccn1)c1ccccc1Br | 0.5%
CCC1OC(c2ccc([N+](=O)[O-])cc2)=Nc2ccccc21 (stereo not drawn) | -1.44%
COC(=O)C1=C(C)NC2=C(C(=O)c3ccccc32)C1c1ccc(-c2ccc(C(=O)O)cc2)o1 (stereo not drawn) | 1.44%
Cc1ccc(NC(=O)CCCNC(=O)c2ccc(Cl)cc2)cc1S(=O)(=O)N1CCOCC1 | -1.94%
COc1ccc(-c2ccc(CCC(=O)O)n2NC(=O)c2ccc(C(C)(C)C)cc2)cc1 | 2.02%

SMILES | inhibition
CC1CC(C)CN(CCOc2cccc3ccccc23)C1 (stereo not drawn) | 0.17%
O=C(NCCc1c[nH]c2ccccc12)c1cc2ccccc2oc1=O | 0.17%
O=C(CC(O)(C(F)(F)F)C(F)(F)F)Nc1ccc(Cl)c(Cl)c1 | 17.7% (active)
CCn1cc(C(=O)NCCO)c(=O)c2cc(F)c(N3CCN(C)CC3)cc21 | 97.8% (active)
Cc1ccc(/C=C/C(=O)Nc2ccc([N+](=O)[O-])c(NC(=O)/C=C/c3ccc(C)o3)c2)o1 | -5.13%
COc1c(N2CCN(C(=S)Nc3ccccc3F)C(C)C2)c(F)cc2c(=O)c(C(=O)O)cn(C3CC3)c12 (stereo not drawn) | 99% (active)
CCn1c(/C=C/c2ccc([N+](=O)[O-])o2)nc2ccccc2c1=O | 21.6% (active)
COc1ccc(C(=O)c2c3ccc([N+](=O)[O-])cc3[n+]([O-])n2CCCN)cc1 | 9.95% (active)
COc1ccc(NC(=O)CSc2nc(SC)ns2)c(OC)c1 | -1.11%
CONC(=O)c1cc(OCC(F)(F)F)ccc1OCC(F)(F)F | -0.41%
COC(=O)c1ccc(COC(=O)CNC(=O)c2cccc(OC)c2)o1 | -0.35%
C=C1c2c(Cl)ccc(O)c2C(O)=C2C(=O)[C@]3(O)C(O)=C(C(N)=O)C(=O)[C@@H](N(C)C)[C@@H]3[C@@H](O)C12 (stereo partly drawn) | 103% (active)
Cc1ccc(C)c(OCCC(=O)OCC(=O)NC(=O)NCc2ccccc2)c1 | 0.73%
CN(C)CCCn1c(SCc2ccc(Cl)cc2)nnc1-c1ccncc1 | -1.29%
O=C(Nc1cccc2c1N(C(=O)c1ccco1)CCC2)c1ccco1 | 0.81%
NNC(=O)c1ccc(COCC(F)(F)C(F)F)cc1 | 3.04%
CN1CCN(C(c2cc3cc4c(cc3[nH]c2=O)OCCO4)c2nnnn2C2CCCC2)CC1 (stereo not drawn) | 0.75%
O=C1CN(C(=O)COC(=O)C2CC(=O)N(Cc3ccco3)C2)c2ccccc2N1 (stereo not drawn) | -0.37%
O=C1c2ccccc2C(=O)C1c1ccccc1F | 1.08%
Nc1nonc1-n1nnc(C(=O)N/N=C/c2ccccc2O)c1CN1CCCC1 | -0.26%
CC1CCN(C(=O)Cn2cc(C(=O)c3ccco3)c3ccccc32)CC1 | -0.18%
CCOc1ccccc1NC(=S)N1CCN(c2cccc(C)c2C)CC1 | 0.08%
Cn1ccc(=Nc2ccc(NC(=O)c3ccc(N=c4ccn(C)c5ccc([N+](=O)[O-])cc45)cc3)cc2)cc1 | 103% (active)
COC(=O)c1c(NC(=O)COC(=O)[C@@H](NS(=O)(=O)c2ccccc2)C(C)C)sc2c1CCC2 | -2.57%
COC(=O)c1ccc(COC(=O)c2cnccn2)cc1 | -0.61%

SMILES | inhibition
O=C1c2ccccc2C2=Nc3ccccc3SC(c3ccccc3F)C12 (stereo not drawn) | 19.9% (active)
CCCCNC(=O)Nc1c(C)cc(SC#N)cc1C | 2.5%
COc1ccccc1NC(=S)N1CCN(c2ccc(F)cc2)CC1 | -1.81%
CCNC(=S)N1CCN(c2ncccn2)CC1 | 0.78%
Cc1cc(=O)oc2cc(OCC(=O)N3CCN(c4ccc(F)cc4)CC3)c(Cl)cc12 | 1.94%
CC(NS(=O)(=O)c1ccc(Cl)cc1)C(=O)Nc1ccc2c(c1)OCCO2 (stereo not drawn) | -2.14%
CCOc1ccc(/C=C/C(=O)OCC(=O)c2ccccc2OC)cc1OC | 2.19%
CC(C)C(C(=O)NCc1ccco1)N(CC1CCCO1)C(=O)CNS(=O)(=O)c1ccc(F)cc1 (stereo not drawn) | 0.85%
Cc1cnc(C(=O)OCC(=O)NCCCc2ccccc2)cn1 | -0.78%
CCCc1nc(N)nc2c1C(=O)CC(C)(C)C2 | 0%
Cc1ccc(OC(=O)c2ccccc2C(=O)OCC(F)(F)C(F)F)cc1 | 0.25%
CC(=O)NN1C(=O)c2ccccc2NC1c1ccccc1 (stereo not drawn) | 0.86%
CC(=O)OCCOCn1cnn2c(=O)c(Br)c(C)nc12 | -2.04%
CC(=O)c1c(C)n([O-])c2ccccc2[n+]1=O | 30.7% (active)
CC(=O)Oc1ccccc1C(=O)Nc1ncc([N+](=O)[O-])s1 | 11.2% (active)
CNC(=O)CN1C(=O)NC(c2ccccc2)(c2ccccc2)C1=O | 1.95%
Cc1[nH]nc(SCC(=O)NCC(C)C)c1[N+](=O)[O-] | -0.08%
C/C(CC(C)C)=N\Oc1nc(C)cc(C)n1 | 0.81%
CC1(C)CC2CC(C)(CN2c2ncnc3ccc(Br)cc23)C1 (stereo not drawn) | -0.09%
CC(C)(C)OC(=O)C1=C(CO)CS[C@@H]2[C@H](NC(=O)Cc3ccccc3)C(=O)N12 | 1.43%
CCOC(=O)C1=C(C)N=C2c3ccccc3C(=O)C2C1c1ccc(Br)cc1 (stereo not drawn) | 0.42%
COC(=O)N/N=C/c1ccc(-c2ccc(Cl)c(Cl)c2)o1 | 0.17%
Cc1nnc(N/N=C/c2ccccn2)[nH]c1=O | 12.1% (active)
C/C(=C/C(=O)N1CCN(C)CC1)C(=O)O | 0.17%
O=C(OCC1O[C@@H](OC(=O)c2cc(O)c(O)c(O)c2)[C@@H](OC(=O)c2cc(O)c(O)c(O)c2)[C@@H](OC(=O)c2cc(O)c(O)c(O)c2)[C@@H]1OC(=O)c1cc(O)c(O)c(O)c1)c1cc(O)c(O)c(O)c1 (stereo partly drawn) | 23.6% (active)

SMILES | inhibition
Cc1cccc(NC(=O)c2ccc([N+](=O)[O-])o2)c1 | 27.2% (active)
CCOc1ccccc1NC(=O)C12CC3CC(C1)CC(c1ccc(C)cc1)(C3)C2 | 26.6% (active)
CCn1cc(/C=C2/SC(=S)NC2=O)c(C)n1 | 0%
Cc1cc2c(cc1C)[n+](C)cn2CC(O)COCC1CC=CCC1 (stereo not drawn) | -1.13%
CCCCCCNC(=O)CSc1nccn1Cc1ccccc1 | -3.38%
CSC(=S)N/N=C/c1c[nH]c2ccccc12 | 12.8% (active)
CCn1c(=O)c(C(=O)NCc2ccc3c(c2)OCO3)c(O)c2ccccc21 | 0.18%
CC(=O)Nc1ccc(S(=O)(=O)N(CCc2ccccc2)CC(=O)N/N=C/c2ccc(C(=O)O)cc2)cc1 | 2.71%
O=C(NCC#CCSc1nnc(-c2cccc3ccccc23)o1)c1cccs1 | 10.2% (active)
COc1ccc(/C=C/C(=O)c2cc(Br)ccc(=O)c2O)cc1 | 10.9% (active)
O=C(O)CCCC(=O)Nc1ccc(Oc2cccc(C(F)(F)F)c2)nc1 | 1.79%
CCOCCCn1c(NN)nc2ccccc2c1=O | 2.87%
COc1ccc(NC(=O)CCn2ccnc2)c(OC)c1 | -1.17%
CC(C)(C)N(Cc1ccccc1)C(=O)COC(=O)CCc1c[nH]c2ccccc12 | -1.13%
COc1ccc(CSc2nnnn2-c2ccc(O)cc2)cc1F | -0.34%
N#Cc1c(-c2ccc(F)cc2)cc(C2CC2)nc1SCC(=O)c1cccs1 | -0.26%
O=c1c(-c2ccc(Cl)cc2)[n+]([O-])c2ccccc2n1OCc1nc2ccccc2[nH]1 | 0.49%
COCCNS(=O)(=O)c1cc(Br)ccc1OC | -1.08%
CC(=O)c1c(Nc2ccccc2)sc(C(=O)c2ccccc2)c1C | 1.73%
CC(C)CC(=O)NC(=S)NNC(=O)c1cccc([N+](=O)[O-])c1 | -7.21%
COC(=O)CSc1nc2c(c(C3CC=CCC3)c1C#N)CCC2 (stereo not drawn) | 0.17%
CN(C)CCn1c2c(c(SCC(=O)NCc3ccccc3)nc1=O)CCC2 | -1.35%
O=C(Cn1cc(C(=O)c2cccs2)c2ccccc21)NCc1cccs1 | 0.18%
